Reference: PubChem BioAssay AID1159580 (chemical genetic matrix, 2015)
Where “and” joins values, the source holds several entries; their conditions need not be identical. Equal values may be shown once. In all, about 5,500 compounds went through this assay and about 2,000 (36%) were called active. About 18% were inconclusive and are not listed. Cut-off read from the data, not from the text of the source: active = normalized growth mostly below about 0.91 (no sharp cut-off); inconclusive = no clear call, values can overlap the other calls; inactive = mostly above about 0.92. The list shows a part of the results.

Assay: chemical genetic growth profiling, strain panel (AID 1159580);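 note: tested at 20 µM; growth read once vehicle control cultures reached saturation at 30 °C; 1 = growth at the plate median or of vehicle wells; lower values mean less growth of the strain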
Settings: S. cerevisiae deletion strains, growth OD

Measured: normalized growth

CC1=C(CC(=O)O)c2cc(F)ccc2/C1=C\c1ccc(S(C)=O)cc1 (stereo unspecified)
inactive: locus YAL013W, strain DEP1, active compounds read low 1 | locus YAL021C, strain ccr4, active compounds read low 1.02 | locus YAL026C, strain drs2, active compounds read low 1.02 | locus YAL030W, strain snc1, active compounds read low 1.01 | locus YAL040C, strain CLN3, active compounds read low 0.99 | locus YBL061C, strain skt5, active compounds read low 1.02 | locus YBR009C, strain hhf1, active compounds read low 1.01 | locus YBR021W, strain FUR4, active compounds read low 1.03 | locus YBR023C, strain chs3, active compounds read low 1.02 | locus YBR171W, strain sec66, active compounds read low 1.02 | locus YBR229C, strain ROT2, active compounds read low 1 | locus YBR231C, strain swc5, active compounds read low 1.03 | locus YBR279W, strain paf1, active compounds read low 1.01 | locus YCL011C, strain gbp2, active compounds read low 1.03 | locus YCL016C, strain dcc1, active compounds read low 1.01 | locus YCL029C, strain bik1, active compounds read low 1.02 | locus YCL061C, strain MRC1 (second series), active compounds read low 1.01 | locus YCL061C, strain MRC1, active compounds read low 1.02 | locus YCL069W, strain vba3, active compounds read low 1.02 | locus YCR088W, strain abp1, active compounds read low 1.02 | locus YDL005C, strain med2, active compounds read low 1.02 | locus YDL035C, strain GPR1, active compounds read low 1.01 | locus YDL040C, strain nat1, active compounds read low 1.01 | locus YDL074C, strain BRE1, active compounds read low 0.981 | locus YDL101C, strain DUN1, active compounds read low 1.01 | locus YDL134C, strain PPH21, active compounds read low 0.999 | locus YDL185W, strain tfp1, active compounds read low 1 | locus YDL192W, strain arf1, active compounds read low 1.02 | locus YDR001C, strain nth1, active compounds read low 1.02 | locus YDR069C, strain doa4, active compounds read low 1.01 | locus YDR101C, strain arx1, active compounds read low 1.06 | locus YDR137W, strain rgp1, active compounds read low 1.02 | locus YDR150W, strain NUM1, active compounds read low 0.996 | locus YDR159W, strain sac3, active compounds read low 1.02 | locus YDR162C, strain NBP2, active compounds read low 1.01 | locus YDR195W, strain ref2 1.04 | locus YDR297W, strain sur2, active compounds read low 1.02 | locus YDR318W, strain mcm21, active compounds read low 1.02 | locus YDR334W, strain swr1, active compounds read low 1.02 | locus YDR335W, strain msn5, active compounds read low 1.01 | locus YDR363W, strain ESC2, active compounds read low 0.995 | locus YDR388W, active compounds read low 1.03 | locus YDR392W, strain spt3, active compounds read low 0.996 | locus YDR502C, strain sam2, active compounds read low 1.02 | locus YEL003W, strain gim4, active compounds read low 1.02 | locus YEL037C, strain rad23, active compounds read low 1.02 | locus YEL061C, strain CIN8 (second series), active compounds read low 1.03 | locus YEL061C, strain CIN8, active compounds read low 1.01 | locus YER002W, strain NOP16, active compounds read low 0.993 | locus YER015W, strain faa2, active compounds read low 1.01 | locus YER016W, strain bim1, active compounds read low 1 | locus YER110C, active compounds read low 1.03 | locus YER111C, strain swi4, active compounds read low 1.03 | locus YER155C, strain BEM2 (second series), active compounds read low 1.03 | locus YER155C, strain BEM2, active compounds read low 1.01 | locus YER167W, strain BCK2, active compounds read low 1.01 | locus YFR010W, strain ubp6, active compounds read low 1.02 | locus YGL078C, strain dbp3, active compounds read low 1.02 | locus YGL086W, strain mad1, active compounds read low 1.01 | locus YGL167C, strain pmr1, active compounds read low 1.03 | locus YGL173C, strain kem1, active compounds read low 1.02 | locus YGL227W, strain vid30, active compounds read low 1.03 | locus YGL240W, strain doc1, active compounds read low 1.01 | locus YGL248W, strain PDE1, active compounds read low 0.999 | locus YGL253W, strain hxk2, active compounds read low 1.02 | locus YGR078C, strain PAC10, active compounds read low 1.01 and 0.998 | locus YGR135W, strain pre9, active compounds read low 1 | locus YGR229C, strain SMI1, active compounds read low 0.977 | locus YGR252W, strain gcn5, active compounds read low 0.982 | locus YHR013C, strain ard1, active compounds read low 1.03 | locus YHR027C, strain rpn1, active compounds read low 1.02 | locus YHR030C, strain SLT2, active compounds read low 1.01 and 0.982 | locus YHR079C, strain IRE1 (second series), active compounds read low 1.03 | locus YHR079C, strain IRE1, active compounds read low 0.988 | locus YHR094C, strain hxt1, active compounds read low 1.02 | locus YHR129C, strain ARP1, active compounds read low 0.996 | locus YHR142W, strain chs7, active compounds read low 1.02 | locus YHR200W, strain rpn10, active compounds read low 1.03 | locus YIL066C, strain RNR3, active compounds read low 1 | locus YIL073C, strain SPO22, active compounds read low 1.04 | locus YIL125W, strain kgd1, active compounds read low 1.02 | locus YIR030C, strain dcg1, active compounds read low 1.02 | locus YJL092W, strain hpr5, active compounds read low 1.02 | locus YJL095W, strain BCK1 (second series), active compounds read low 1.02 | locus YJL095W, strain BCK1, active compounds read low 0.992 and 0.97 | locus YJL115W, strain asf1, active compounds read low 1.03 | locus YJL129C, strain trk1, active compounds read low 1.03 | locus YJL134W, strain LCB3, active compounds read low 1.01 | locus YJL154C, strain vps35, active compounds read low 1.02 | locus YJL164C, strain tpk1, active compounds read low 1.01 | locus YJL166W, strain qcr8, active compounds read low 1.01 | locus YJL168C, strain set2, active compounds read low 1.02 | locus YJL187C, strain SWE1 (second series), active compounds read low 1.01 | locus YJL187C, strain SWE1, active compounds read low 1.02 | locus YJR043C, strain POL32, active compounds read low 1 | locus YJR066W, strain TOR1, active compounds read low 0.924
